40 molecules from PubChem BioAssay (Tox21) can be followed below.

Results filed as inconclusive are left out. A number with no mark means an inactive call. The call rests on the fitted dose curve; in most records, active means well fitted activation curve with a large enough effect in the signal ratio in the repeat runs (not every such curve was filed as active); inconclusive means weak or mixed curves; inactive means flat fitted curve, though single readings scatter; the % refers to the signal ratio.
On the % scale 0 is the no-effect control and ±100 the full control effect.

The nature of the assay: qHTS assay to identify small molecule agonists of the hypoxia (HIF-1) signaling pathway (AID 1224846). The note with it: HRE-bla ME-180 cells, beta-lactamase ratio, 17 h; series mostly up to 76.8 µM; activation: at the top concentration. An excerpt: U.S. Tox21 Program National Center for Advancing Translational Sciences [NCATS] NIH Chemical Genomics Center [NCGC] U.S. Environmental Protection Agency [EPA] National Institutes of Environmental Health Sciences [NIEHS] National Toxicology Program [NTP] U.S. Food and Drug Administration [FDA] Tox21 Assay Overview: Hypoxia-inducible factor-1 (HIF-1) is the major hypoxia-regulated transcription factor that controls cellular responses to low oxygen concentration. HIF-1 is composed of two subunits: hypoxia responsive HIF-1-alpha and constitutively expressed HIF-1-beta, which is also known as aryl hydrocarbon receptor nuclear translocator. During hypoxic conditions, HIF-1-alpha heterodimerizes with HIF-1-beta and translocates into the nucleus where the HIF-1 complex binds to the hypoxia-response element (HRE) and activates expression of target genes such as VEGF (vascular endothelial growth factor). The HIF-1 pathway is essential to normal growth and development, and is involved in the pathophysiology of cancer, inflammation, and ischemia. Using a beta-lactamase reporter-gene under control of the hypoxia response element, a cell-based assay [CellSensor(TM) HRE-bla ME-180 from Life Technologies, Carlsbad, CA] was used to measure hypoxia-induced signaling. Tox21 10K library compounds were measured for their ability to induce the reporter gene activity.
Tox21 Assay Protocol Summary: HRE-bla ME-180 cells were dispensed at 2,000 cells per well in 6 uL of assay medium containing 0.5% dialyzed FBS into black wall/clear-bottom 1536-well plates using a Multidrop Combi (Thermo Scientific, Waltham, MA) dispenser. After the assay plates were incubated at 37C and 5% CO2 for 5 hrs, 23 nL of compounds dissolved in DMSO, positive controls or DMSO only was transferred to each well of the assay plate using a Pintool station (Kalypsys, San Diego, CA). The assay plates were incubated at 37C and 5% CO2 for 17 hrs. One uL of LiveBLAzerTM B/G FRET substrate (CCF4-AM) (Life Technologies) was added to each well using a Flying Reagent Dispenser (Aurora Discovery, San Diego, CA).
In general terms: Quantitative high-throughput screening tests each substance at several concentrations.
On to `CON(C)C(=O)Nc1ccc(Br)c(Cl)c1`, for which the “activation” value is -0.257%. Turning to `O=[N+]([O-])CCO`, the “activation” value is 0.156%. As to `CCCOC(=O)Cc1ccc(OCC(=O)N(CC)CC)c(OC)c1`, the “activation” value was -0.894% [at 35.5 µM].

Turning to `Cl/C=C/CCl`, the “activation” value is 0.182%. For `COC(=O)c1ccc(CBr)cc1`, the “activation” value was 0.0103%. As to `O=C(Cl)/C=C/C(=O)Cl`, the “activation” value is 0.231%.

Regarding `NC(=O)CS(=O)C(c1ccccc1)c1ccccc1` (stereo not given), the “activation” value was -0.193% [at 35.5 µM]. Consider `CCN(CCO)CCO`, for which the “activation” value was -0.675%.

Consider `CCN(CC)CCOC(=O)C(O)(c1ccccc1)c1ccccc1`, for which the “activation” value is -0.519% [at 35.5 µM]. In the case of `COc1ccc2c(C(=O)c3ccc(Cl)cc3)c(C)n(CC(=O)O)c2c1`, the “activation” value was -0.708% [at 35.5 µM]. Take `C[C@H]1CCCC(=O)CCC/C=C/c2cc(O)cc(O)c2C(=O)O1`: the “activation” value is 3.4% [at 35.5 µM]. Consider `CCOC(=O)C(Cl)Cc1cc(-n2nc(C)n(C(F)F)c2=O)c(F)cc1Cl` (stereo not given), for which the “activation” value was 0.942%. Next, `O=C(Cl)C(Cl)Cl`: -0.612%; `CC(Cc1ccccc1)NCCCCl` (stereo not given): 0.68% [at 35.5 µM].

For the molecule `COC[C@@H](NC(C)=O)C(=O)NCc1ccccc1`, the “activation” value was -0.717% [at 35.5 µM]. Next, `C=C(Cl)CCl`: 0.909%; `C#CC(C)(C)O`: 0.128%. For `C[C@]12C=CC(=O)C=C1CC[C@@H]1[C@@H]2CC[C@@]2(C)[C@H]1CC[C@]2(C)O`, the “activation” value is 1% [at 35.5 µM]. Turning to `CN1C(=O)COc2c(C(=O)NC3CN4CCC3CC4)cc(Cl)cc21` (stereo not given), the “activation” value was -0.479% [at 35.5 µM].

Turning to `CCOc1cc(OP(=S)(OC)OC)nc(CC)n1`, the “activation” value was -0.99%. Next, `CCOP(=S)(OCC)SCCl`: 1.06%.

As for `CCOC(=O)NC(C)(C)Cc1ccc(Cl)cc1`, the “activation” value was -0.376% [at 35.5 µM]. The same measure for `N#CN=C1SCCN1Cc1ccc(Cl)nc1`: 1.29%; for `CC(O)CCl` (stereo not given): -0.0271%; for `CNC(=O)Oc1ccccc1C(C)C`: -0.164%. For `NC(=O)OCCCc1ccccc1`, the “activation” value was -0.171% [at 35.5 µM]. `COP(=O)(O)OC`: the “activation” value was -0.991%.

For `O=C(O)C(Cl)Br` (stereo not given), the “activation” value is 1.25%. Next, `O=S1(=O)OCCO1`: -0.66%; `CS(=O)(=O)c1ccc(C(=O)C2C(=O)CCCC2=O)c(Cl)c1COCC(F)(F)F`: 0.354%; `O=[N+]([O-])c1cccc(CCl)c1`: -0.506%. Next, `CCOC(=O)Nc1cccc(OC(=O)Nc2ccccc2)c1`: -0.679%; `CC(C)C(C)(N)C#N` (stereo not given): -0.539%; `CCCCCCCC(=O)Cl`: -0.538%. In the case of `O=C(O)CBr`, the “activation” value was -0.0202%. The same measure for `CN=CNc1ccc(C)cc1C`: -1.12%; for `CCC(C)(C#N)N=NC(C)(C#N)CC` (stereo not given): -0.69%. The same measure for `[P]#[In]`: 0.0453%; for `CC(C)(N)Cc1ccccc1Cl`: 0.113% [at 35.5 µM].

For the molecule `BrCc1ccc(Br)cc1`, the “activation” value is -0.0711%.
